Source: PubChem BioAssay (The Scripps Research Institute Molecular Screening Center)
This is a sample that favours compounds with a hit; in the whole collection about 1.1% have one here.
HTR5A ag – counter-screen for OPRM1-OPRD1 agonists: human HTR5A agonism; P47898; HTR5A agonist assay, luminescence, cell-based; activation, % at 9.3 µM; actives 0.61% (n = 340,000); AID 504692; in the data active = activation mostly above about 9.5%, no sharp cut-off; inactive = mostly below about 7.6%
Target sequence (P47898 whole entry, looked up): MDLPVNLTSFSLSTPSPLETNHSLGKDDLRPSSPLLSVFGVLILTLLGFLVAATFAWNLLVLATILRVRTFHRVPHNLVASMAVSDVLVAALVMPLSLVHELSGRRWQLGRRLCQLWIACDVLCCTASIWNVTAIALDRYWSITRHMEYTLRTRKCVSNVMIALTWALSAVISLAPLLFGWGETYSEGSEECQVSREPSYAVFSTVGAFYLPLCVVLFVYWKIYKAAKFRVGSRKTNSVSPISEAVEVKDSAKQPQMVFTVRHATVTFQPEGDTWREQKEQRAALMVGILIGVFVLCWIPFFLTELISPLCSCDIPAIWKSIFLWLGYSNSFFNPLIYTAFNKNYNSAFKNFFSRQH
OPRM1-OPRD1 inv – mu-delta opioid heterodimer inverse agonism; P35372+P41143; cell-based MOR-DOR heterodimer luminescence; inhibition, % at 9.3 µM; actives 0.21% (n = 340,000); in the data active = inhibition above about 22%, passing the limit was not always enough
HTR5A inv ag – counter-screen for OPRM1-OPRD1 inverse agonists: human HTR5A inverse agonism. actives 0.083% (n = 340,000). AID 504634. P47898. inhibition, % at 9.3 µM. HTR5A cell line, luminescence; in the data active = inhibition mostly above about 23%, no sharp cut-off; inactive = mostly below about 18%
MOR-DOR ag-1 – OPRM1-OPRD1 heterodimerization agonism. AID 504326. activation, % at 9.3 µM. actives 0.3% (n = 340,000). cells, luminescence
MOR-DOR ag-2 – opioid heterodimer agonism, HTR5A counter-screen; actives 13% (n = 800); U2OS counter-screen cells, complementation luminescence, 3 h; activation, % at 9.3 µM; shares compounds with HTR5A ag
HTR5A ag confirm – confirmation of human HTR5A agonists | activation, % at 9.3 µM | HTR5A agonist cell assay, luminescence | actives 17% (n = 800) | shares compounds with HTR5A ag; in the data active = activation above about 17%
Numbers stand for hits; 0 = inactive; - = no result given. Cut-off read from the data, not from the text of the source, unless noted: active = activation above about 18%; inactive = the rest.

SMILES	HTR5A ag	OPRM1-OPRD1 inv	HTR5A inv ag	MOR-DOR ag-1	MOR-DOR ag-2	HTR5A ag confirm
O=C(NCCCc1ccccc1)C(=O)NCC1OCCN1S(=O)(=O)c1cc(F)ccc1F (stereo not given)	0	0	0	0	-	-
CN(CC(=O)Nc1ccc(Cl)c(C(F)(F)F)c1)C(=O)c1ccc2c(c1)NC(=O)CS2	15.8	0	0	0	0	0
Cc1ccc(C)c(NC(=O)CCN2C(=O)C3CC=CCC3C2=O)c1 (stereo not given)	0	0	0	0	-	-
COC(=O)C=C1CCC2C3CC(F)C4(O)CC(=O)CCC4(C)C3C(=O)CC12C (stereo not given)	0	0	0	0	-	-
Cc1nn(-c2ccccc2)c(Cl)c1C(=O)NCCN(C)C	15	0	0	0	0	0
Cc1ccc(C2N(C)c3ccccc3-c3nc4ccccc4n32)o1 (stereo not given)	0	0	0	0	-	-
Cc1cccc(C(=O)NNC(=O)c2c(O)c3ccccc3n(C)c2=O)c1	19	0	0	0	0	0
Cc1cc(F)ccc1S(=O)(=O)N1CCCOC1CNC(=O)C(=O)NCCc1c[nH]c2ccccc12 (stereo not given)	16	0	0	0	43	0
O=C(NCCc1c[nH]c2ccccc12)C(=O)NCC1OCCCN1S(=O)(=O)c1cccs1 (stereo not given)	31	0	0	0	0	0
COc1cc2c(cc1OC)C(COc1cc(C)cc(C)c1)N(C(C)=O)CC2 (stereo not given)	0	0	0	0	-	-
Cc1cc(C)c(C(=O)CC2(O)C(=O)Nc3ccccc32)cc1C (stereo not given)	0	0	0	0	-	-
O=C(CNc1cccc(C(F)(F)F)c1)Nc1cccc(S(=O)(=O)N2CCCC2)c1	19	0	0	0	0	0
COC(=O)NNC(=O)c1ccc(Cl)cc1Cl	0	0	0	0	-	-
Cc1cc(NS(=O)(=O)c2ccc(NC(=O)COc3ccc(Cl)cc3Cl)cc2)no1	20	0	0	0	0	0
CCOC(=O)c1ccc(NC(=S)NC2CCCC2)cc1	15	0	0	0	0	0
O=C(Nc1ccc(N2CCN(C(=O)c3cccs3)CC2)cc1)c1cccc(F)c1	0	0	0	0	-	-
